31 compounds from ChEMBL document CHEMBL4513147, “CO-ADD screening of Armstrong State University (GA, USA) compounds” can be followed below.

As usually defined, the Inhibition is the change of the read-out against control, counted positive when it falls.

Assay [1] has as its system Klebsiella pneumoniae. Particulars: Concentration 32 ug.mL-1; ASSAY_TEST Inhibition of Bacterial Growth; detection method Absorption (OD600); MEDIA CAMHB; plate type 384well; NBS; CORNING #3640; time 18 hr.
The subject of assay [2] is Candida albicans. Particulars: 32 ug/mL.
The subject of assay [3] is Cryptococcus neoformans. Particulars: Concentration 32 ug.mL-1; ASSAY_TEST Inhibition of Fungal Growth; detection method Resazurin; Absorption (OD600-OD570); plate type 384well; NBS; CORNING #3640.

Molecules are shown by their SMILES. Potency and affinity values are given separately.

For `COc1ccc(/C=C/C(=O)c2ccc(OCc3ccc(Br)cc3)cc2)cc1OC`, the results for the Inhibition in assay [1], in assay [2] and in assay [3] were 12.55%, 14.1% and -82.08%, respectively.

With `COc1ccc2c(c1)C(=O)C(=Cc1cccnc1)CC2`, the Inhibition in assay [1] worked out at 13.34%; in assay [2], 3.76%; in assay [3] it was 20.35%.

For `COc1ccc2c(c1)CCC(=Cc1cncc(Br)c1)C2=O`, the Inhibition in assay [1] was 10.09%; in assay [2], 4.95%; in assay [3] it was -1.36%.

In the case of `CC(C)(C)OC(=O)N1CC(=Cc2ccco2)C(=O)/C(=C/c2ccco2)C1`, the results for the Inhibition in assay [1], in assay [2] and in assay [3] were 8.12%, 19.9% and -64.29%, respectively.

Take `COc1cccc2c1CCC(=Cc1ccco1)C2=O`: the results for the Inhibition in assay [1], in assay [2] and in assay [3] were 9.39%, 2.23% and 7.54%, respectively.

`COc1ccc2c(c1)C(=O)C(=Cc1cncc(Br)c1)CC2`: the Inhibition in assay [1] is 11.33%; in assay [2], 3.19%; in assay [3], -18.22%.

With `COc1ccc2c(c1)C(O)C(=Cc1cccnc1Cl)CC2` (stereo not drawn), the figures for the Inhibition in assay [1], in assay [2] and in assay [3] were 10.57%, 15% and -69.16%, respectively.

Regarding `COc1ccc2c(c1)C(=O)C(=Cc1ccoc1)CC2`, the figures for the Inhibition in assay [1], in assay [2] and in assay [3] were 17.88%, 8.42% and -57.68%, respectively.

As for `COc1ccc2c(c1)C(=O)C(=Cc1ccccn1)CC2`, the values for the Inhibition in assay [1], in assay [2] and in assay [3] were 11.4%, 3.51% and -7.78%, respectively.

For the compound `COc1ccc2c(c1)CCC(=Cc1cccnc1)C2=O`, the Inhibition was 16.02% in assay [1], 2.52% in assay [2] and -44.32% in assay [3].

On to `COc1ccc2c(c1)CCC(=Cc1cccnc1Br)C2=O`, for which the Inhibition is 13.02% in assay [1], 3.93% in assay [2] and -19.45% in assay [3].

For the compound `Cc1ccc(C=C2CN(C(=O)OC(C)(C)C)C/C(=C\c3ccc(C)cc3C)C2=O)c(C)c1`, the Inhibition was 13.54% in assay [1], -1.7% in assay [2] and -52.76% in assay [3].

Regarding `COc1cccc2c1CCC(=Cc1cccc(C=C3CCc4c(OC)cccc4C3=O)c1)C2=O`, the Inhibition is 0.44% in assay [1], 12.4% in assay [2] and -91.11% in assay [3].

For the compound `COc1ccc2c(c1)CCC(=Cc1ccccn1)C2=O`, the Inhibition in assay [1] is 8.96%; in assay [2], 0.77%; in assay [3], -41.47%.

Consider `COc1ccc2c(c1)CCC(=Cc1cccnc1Cl)C2=O`, for which the Inhibition in assay [1] is 12.5%; in assay [2] it was 3.75%; in assay [3], -15.01%.

As to `COc1ccc2c(c1)CCC(=Cc1ccncc1)C2=O`, the figures for the Inhibition in assay [1], in assay [2] and in assay [3] were 14.05%, 2.55% and -80.91%, respectively.

Consider `COc1ccc2c(c1)CCC(=Cc1ccco1)C2=O`, for which the Inhibition was 10.81% in assay [1], 4.52% in assay [2] and -43.38% in assay [3].

As to `COc1ccc2c(c1)C(=O)C(=Cc1cccnc1OC)CC2`, the Inhibition was 14.75% in assay [1], 2.73% in assay [2] and -33.37% in assay [3].

Take `COc1ccc2c(c1)CCC(=Cc1ccoc1)C2=O`: the Inhibition in assay [1] is 11.83%; in assay [2], 5.64%; in assay [3], -36.87%.

Consider `COc1cc2c(cc1OC)C(=O)C(=Cc1ccoc1)CC2`, for which the Inhibition was 14.64% in assay [1], 20% in assay [2] and -157.54% in assay [3].

`COc1ccc2c(c1)C(=O)C(=Cc1ccco1)CC2`: the values for the Inhibition in assay [1], in assay [2] and in assay [3] were 14.42%, 6.5% and -54.58%, respectively.

Consider `COc1ccc2c(c1)C(=O)C(=Cc1cnccc1OC)CC2`, for which the Inhibition in assay [1] is 13.46%; in assay [2], 2.37%; in assay [3], -28.9%.

As to `COc1ccc2c(c1)C(=O)C(=Cc1cccnc1Cl)CC2.Cl`, the Inhibition in assay [1] was 17.3%; in assay [2], 3.54%; in assay [3], -54.29%.

With `COc1ccc2c(c1)CCC(=Cc1ccc(OC)nc1)C2=O`, the Inhibition in assay [1] was 13.52%; in assay [2] it was 3.72%; in assay [3], -60.31%.

Regarding `COc1cc2c(cc1OC)C(=O)C(=Cc1ccco1)CC2`, the Inhibition is 12.89% in assay [1], 36.5% in assay [2] and -192.19% in assay [3].

`COc1ccc2c(c1)CCC(=Cc1cnccc1OC)C2=O`: the Inhibition in assay [1] was 11.4%; in assay [2] it was -0.18%; in assay [3], -48.3%.

Turning to `CC(C)(C)OC(=O)N1CC(=Cc2ccoc2)C(=O)/C(=C/c2ccoc2)C1`, the results for the Inhibition in assay [1], in assay [2] and in assay [3] were 21.57%, 14.2% and -84.77%, respectively.

Turning to `COc1ccc2c(c1)C(=O)C(=Cc1cccnc1Br)CC2`, the values for the Inhibition in assay [1], in assay [2] and in assay [3] were 8.16%, 1.26% and -14.82%, respectively.

`COc1ccc2c(c1)C(=O)C(=Cc1cccnc1Cl)CC2`: the Inhibition in assay [1] was 12.62%; in assay [2], 6.91%; in assay [3], -40.92%.

Consider `COc1cccc2c1CCC(=Cc1ccoc1)C2=O`, for which the Inhibition is 11.44% in assay [1], 10.1% in assay [2] and -46.61% in assay [3].

For `COc1ccc2c(c1)C(=O)C(=Cc1cccc(C=C3CCc4ccc(OC)cc4C3=O)c1)CC2`, the Inhibition in assay [1] was 10.58%; in assay [2], 2.22%; in assay [3], -34.17%.
